TLR9-MyD88 block: TLR9-MyD88 interaction inhibition; inhibition, % at 4.98 µM; 340,000 compounds, 0.21% hits; CHO BLA complementation TLR9-MyD88, CCF4 FRET ratio; AID 504734; Q9NR96+Q99836;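 active = inhibition above the mean over all tested compounds plus 3 SD, cut at about 21% in these data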;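 also: 0% = DMSO only wells and 100% = clavulanate BLA inhibitor control wells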
NOD2 RIPK2 PPI: inhibitors of human NOD2-RIPK2 interaction; inhibition, % at 4.98 µM; 360,000 compounds, 0.38% hits; CHO BLA complementation NOD2-RIPK2, CCF4 ratio; AID 624267; in the data active = inhibition above about 21%;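 also: 0% = vehicle only and 100% = reference blocker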
Target sequence (O43353 whole entry, looked up): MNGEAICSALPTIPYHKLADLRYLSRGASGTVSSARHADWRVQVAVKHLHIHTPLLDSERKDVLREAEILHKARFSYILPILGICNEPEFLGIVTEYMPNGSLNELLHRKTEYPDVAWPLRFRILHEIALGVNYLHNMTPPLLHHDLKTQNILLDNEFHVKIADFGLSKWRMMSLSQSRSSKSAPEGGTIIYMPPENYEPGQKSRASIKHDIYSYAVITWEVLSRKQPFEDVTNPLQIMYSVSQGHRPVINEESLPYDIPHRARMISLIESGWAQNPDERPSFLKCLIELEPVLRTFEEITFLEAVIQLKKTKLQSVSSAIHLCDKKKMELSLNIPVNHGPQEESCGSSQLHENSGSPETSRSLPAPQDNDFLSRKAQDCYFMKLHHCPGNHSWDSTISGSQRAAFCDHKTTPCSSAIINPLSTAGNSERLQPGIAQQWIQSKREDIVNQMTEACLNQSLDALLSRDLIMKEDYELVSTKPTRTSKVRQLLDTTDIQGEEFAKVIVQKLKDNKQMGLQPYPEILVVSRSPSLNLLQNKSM
TLR4-MyD88 BLA: TLR4-MyD88 interaction inhibition in cells; HeLa CL3-4 TLR4/MyD88 BLA complementation, FRET ratio; 200,000 compounds, 0.18% hits; inhibition, % at 8.4 µM; in the data active = inhibition above about 25%;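 also: 0% = vehicle and 100% = reference inhibitor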
ABHD5 PLIN5 PPI: ABHD5-PLIN5 protein interaction inhibition. Split G. princeps luciferase complementation, luminescence, 4 h. inhibition, % at 4 µM. 360,000 compounds, 0.78% hits;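 active = inhibition above the mean inhibition across every tested compound plus 3 SD, cut at about 22% in these data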;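 also: 0% = DMSO only wells and the 100% control is not disclosed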
PRMT1 inh: PRMT1 (human) inhibition, primary screen; recombinant PRMT1, activity-based probe fluorescence polarization; Q99873; inhibition, % at 2.79 µM; 370,000 compounds, 1.3% hits;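 active = inhibition above about 21% made by adding two undisclosed values, limit read from the data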
rCAG binder: molecules binding r(CAG) RNA repeats | r(CAG) RNA repeat, TO-PRO-1 dye displacement fluorescence | inhibition, % at 3 µM | 370,000 compounds, 1.3% hits;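 active = inhibition above the plate cutoff, the mean of all test compounds on that plate plus 3 SD, cut at about 35% in these data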;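 also: 0% = DMSO alone and 100% = 100 µM mitoxantrone as full dye displacement; higher means more dye released from RNA so lower well fluorescence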
rCAG bind conf: r(CAG) RNA repeat binding, confirmation | TO-PRO-1 dye displacement fluorescence | 4,300 compounds, 70% hits | inhibition, % at 3 µM | AID 652065 | shares compounds with rCAG binder;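 active = inhibition above a per-plate cutoff, the mean inhibition of sample wells plus 3 SD, cut at about 35% in these data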;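 also: loss of TO-PRO-1 fluorescence as compound displaces dye from 1x1 AA loop RNA; 0% = DMSO only wells and 100% = 100 µM mitoxantrone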
DNA CAG counter: disrupts DNA CAG TO-PRO-1 complex, flagging rCAG hits; 4,300 compounds, 94% hits; d(CAG) DNA oligo TO-PRO-1 dye displacement, fluorescence; AID 652068; shares compounds with rCAG binder; inhibition, % at 3 µM;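 active = inhibition above its plate's cutoff, the mean test-well inhibition plus 3 SD, cut at about 4.8% in these data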;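 also: 0% = DNA dye mix with DMSO and 100% = 100 µM mitoxantrone; hits displace the dye from DNA and so lower well fluorescence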
dCAG dye DR: counter-screen for rCAG binders: inhibitors of DNA CAG TO-PRO-1 complex; shares compounds with rCAG binder; DNA CAG/GTC duplex TO-PRO-1 dye displacement fluorescence; IC50, µM; 250 compounds, 20% hits; AID 686960; in the data active = IC50 below about 10 µM
The depositor's hits bear a star; i = inactive; nt = no result shown. Most compounds without a hit are left out; they make up all but 3.3% or so of the library.

SMILES	TLR9-MyD88 block	NOD2 RIPK2 PPI	TLR4-MyD88 BLA	ABHD5 PLIN5 PPI	PRMT1 inh	rCAG binder	rCAG bind conf	DNA CAG counter	others
Cc1cccc(N2CCN(C(=O)Cc3c(C(=O)O)[nH]c4ccc(Cl)cc34)CC2)c1C	-12.2	2.6	-13.2	-8.3	1.3	49.9*	72.0*	36.8*
Cc1cc(N/N=C/c2cccc(Cl)c2)nc(NCc2ccccc2)n1	-11.6	-7.9	-1.0	-3.7	0.2	2.6	nt	nt
COc1cc(/C=C2\C(=N)N3N=C(S(C)(=O)=O)SC3=NC2=O)ccc1OC(=O)c1ccco1	-9.6	0.3	nt	-7.0	0.7	43.4*	80.1*	48.4*
O=C(/C=C/c1ccco1)NC(=S)Nc1cccc([N+](=O)[O-])c1	3.2	-26.4	0.6	22.6*	20.5	53.7*	33.5	18.4*
CC(C)CNC(=O)OCc1cn(Cc2ccccc2F)nn1	nt	nt	nt	nt	-4.6	-1.2	nt	nt
COC(=O)c1ccc([C@H]2C=C(C(=O)O)O[C@@H](OCc3ccc(CO)cc3)C2)cc1	-2.8	-12.8	nt	2.4	3.4	7.3	nt	nt
COc1cccc(CNC(=O)[C@@H](C)N2C(=O)N3CCc4c([nH]c5ccc(OC)cc45)C3(C)C2=O)c1 (stereo not given in full)	6.6	3.1	nt	-3.9	0.0	1.6	nt	nt
CC(OC(=O)c1cccc(S(=O)(=O)Nc2cccc(C(F)(F)F)c2)c1)C(=O)Nc1ccc2c(c1)OCCO2 (stereo not given)	2.3	-1.1	8.6	-8.4	0.4	37.5*	36.0*	8.0*
COc1ccc(S[C@]2(C(=O)N(C)C)CC(=O)N(c3ccc(C#N)cc3)[C@@H]2c2ccc(OC)cc2)cc1	nt	nt	nt	nt	4.1	3.0	nt	nt
O=C(Nc1sc2c(c1C(=O)O)CCCCC2)c1cccs1	1.2	3.2	5.5	-3.5	10.4	35.9*	18.5	4.7*
COc1ccc(/C=C(\NC(=O)c2ccc(OC)cc2)C(=O)Nc2ccccc2C(=O)O)cc1	-7.5	-0.9	nt	-5.9	0.9	39.2*	21.6	3.5
COc1ccc(NC(=O)c2ccccc2NS(=O)(=O)c2ccc(C)cc2)c([N+](=O)[O-])c1	-5.4	7.5	2.5	0.8	-2.8	56.4*	59.7*	24.6*
O=C(Nc1ccc(S(=O)(=O)Nc2cnc3ccccc3n2)cc1)c1ccc(Cl)c([N+](=O)[O-])c1	-8.3	-4.5	nt	-12.0	2.7	78.7*	66.7*	30.0*
O=C(Nc1cc(-c2ccccc2)sc1C(=O)O)c1cccc(F)c1	0.3	-3.2	nt	-1.7	0.9	72.9*	69.7*	32.7*	dCAG dye DR=3.96*
O=C(N/N=C/c1ccc(N2CCOCC2)cc1)c1ccccc1NS(=O)(=O)c1cccs1	-1.1	-6.4	-15.1	-3.4	2.1	66.2*	50.0*	16.5*
N#CC1=C(N)Oc2c(ccc3ccccc23)C1c1ccsc1 (stereo not given)	6.3	1.2	3.4	1.1	10.3	21.9	nt	nt
CCN(C(=O)COC(=O)c1ccccc1Nc1ccccc1)c1c(N)n(Cc2ccccc2)c(=O)[nH]c1=O	-4.7	-4.6	nt	-0.7	-5.7	2.5	nt	nt
C=CCC(C=C)S(=O)(=O)c1ccc(C)cc1 (stereo not given)	-11.0	1.8	-5.0	8.1	-1.8	-1.5	nt	nt
CSc1nsc2nc(=O)c(/C=C3\C(C)=Nc4ccc(C)cc43)c(N)n12	-7.7	-2.1	-12.9	-6.4	5.5	65.9*	46.2*	12.2*
NC(=S)N=Nc1c(O)n(Cc2ccc(F)cc2)c2ccccc12	-8.7	2.3	5.0	-4.9	4.2	12.4	nt	nt
Cc1ccc(-n2ccc(=O)c(C(=O)Nc3ccc(S(=O)(=O)Nc4onc(C)c4C)cc3)n2)cc1	3.2	-12.0	nt	6.1	0.4	59.1*	46.3*	15.9*
O=[N+]([O-])c1c(NCc2ccco2)ccc2nonc12	nt	-3.9	nt	-6.0	-1.5	-0.3	nt	nt
